# Values joined by “and” are separate entries in the source; they are usually repeats but may differ in a detail not shown here. Equal values may be shown once. About 79,000 compounds went through this panel and 15% of them were active in at least one assay; those are over-represented in the sample as a whole. Some structures have more than one record in an assay (separate samples or runs), and their calls can disagree. Active and inactive are the calls of the source. No stated cut-off is given here; in the data, active means growth inhibition above about 70%; inactive means the rest.
# How the values were obtained:
# [1] = NCI Yeast Anticancer Drug Screen. Data for the rad52 strain (AID 147);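 further: 0% = growth of vehicle-treated control cultures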; conditions: S. cerevisiae rad52 mutant growth inhibition, stronger effect = higher value
# Summary of the method: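 Inhibition of yeast growth, referenced to vehicle controls, was the measured output for a strain with defective DNA damage repair.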
# [2] = NCI Yeast Anticancer Drug Screen. Data for the wt1 strain (AID 149);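 further: 0% = growth of vehicle-treated wt1 cultures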; conditions: S. cerevisiae wt1 strain (SPY 50644) growth inhibition, stronger effect = higher value
# Summary of the method: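 wt1 yeast, compound-treated; % growth inhibition vs vehicle control.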
# [3] = NCI Yeast Anticancer Drug Screen. Data for the rad50EPP+ strain (AID 151);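 further: 0% = growth of vehicle-treated control cultures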; conditions: S. cerevisiae rad50 mutant strain, stronger effect = higher value
# Summary of the method: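 Genetically defined yeast (rad50EPP+, DNA damage repair alteration) is grown with compound, and inhibition of growth is expressed relative to vehicle-treated controls.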
# [4] = NCI Yeast Anticancer Drug Screen. Data for the rad50 strain (AID 155);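 further: 0% = growth of vehicle-only cultures of the same strain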; conditions: S. cerevisiae rad50 strain growth inhibition, stronger effect = higher value
# Summary of the method: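 Genetically altered yeast (DNA repair pathway); compound treatment; growth inhibition vs vehicle ctrl.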
# [5] = NCI Yeast Anticancer Drug Screen. Data for the mec2-1 strain (AID 157); conditions: S. cerevisiae mec2-1 strain, stronger effect = higher value
# Summary of the method: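 Each compound was tested on mec2-1 yeast, a strain altered in DNA damage repair or cell cycle control. Growth inhibition is reported relative to vehicle.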
# [6] = NCI Yeast Anticancer Drug Screen. Data for the rad14 strain (AID 159);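 further: 0% = growth of vehicle-treated control cultures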; conditions: S. cerevisiae rad14 strain growth inhibition, stronger effect = higher value
# Summary of the method: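 Test compounds were applied to a repair-deficient yeast strain. Its growth was then compared with that of cultures given vehicle alone, and inhibition was expressed relative to those controls.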
# [7] = NCI Yeast Anticancer Drug Screen. Data for the sgs1 mgt1 strain (AID 161);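 further: 0% = growth of cultures given vehicle only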; conditions: S. cerevisiae sgs1 mgt1 strain, stronger effect = higher value
# Summary of the method: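 Inhibition of yeast growth, normalised to vehicle-treated controls, is reported for a strain bearing genetic alterations in DNA damage repair.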
# [8] = NCI Yeast Anticancer Drug Screen. Data for the CLN2oe strain (AID 163);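 further: 0% = growth of vehicle-only control cultures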; conditions: S. cerevisiae CLN2oe strain, stronger effect = higher value
# Summary of the method: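 First, the altered yeast strain was treated with each compound; second, its growth was measured; finally, inhibition was derived by comparison with vehicle controls.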
# [9] = NCI Yeast Anticancer Drug Screen. Data for the cln2 rad14 strain (AID 165);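 further: 0% = growth equal to vehicle treated cultures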; conditions: S. cerevisiae cln2 rad14 strain, stronger effect = higher value
# Summary of the method: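 Test compounds were added to cln2 rad14 yeast cultures; inhibition of growth was then determined by comparison with vehicle treatment.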
# [10] = NCI Yeast Anticancer Drug Screen. Data for the bub3 strain (AID 167); conditions: S. cerevisiae bub3 mutant strain, stronger effect = higher value
# Summary of the method: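 Yeast carrying a defined mutation is treated with each compound, and growth is compared with that of vehicle-exposed cells to give inhibition.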
# [11] = NCI Yeast Anticancer Drug Screen. Data for the wt2 strain (AID 169);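 further: 0% = growth of vehicle-treated yeast cultures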; conditions: S. cerevisiae wt2 strain growth inhibition, stronger effect = higher value
# Summary of the method: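 The panel's yeast strains carry defined changes in DNA repair or cell cycle genes. Each strain is grown with compound, and growth loss is scored relative to vehicle.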
# [12] = NCI Yeast Anticancer Drug Screen. Data for the mlh1 strain (AID 171);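 further: 0% = growth of vehicle-treated control cultures of the same strain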; conditions: S. cerevisiae mlh1 strain growth inhibition, stronger effect = higher value
# Summary of the method: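 Inhibition values reflect reduced yeast growth in the presence of compound, referenced to vehicle controls, using a strain chosen for its alteration in DNA repair or cell cycle control.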
# [13] = NCI Yeast Anticancer Drug Screen. Data for the sgs1 strain (AID 173);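 further: 0% = growth of vehicle-only control cultures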; conditions: S. cerevisiae sgs1 mutant, stronger effect = higher value
# Summary of the method: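 Vehicle-treated cultures served as reference for growth inhibition of a yeast strain altered in DNA damage repair or cell cycle control after compound exposure.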
# [14] = NCI Yeast Anticancer Drug Screen. Data for the mlh1 rad18 strain (AID 175); conditions: S. cerevisiae mlh1 rad18 strain growth inhibition, stronger effect = higher value
# Summary of the method: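 Inhibition values reflect reduced growth of mutant yeast versus vehicle-treated controls following compound exposure; the mutations affect DNA damage repair.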
# [15] = NCI Yeast Anticancer Drug Screen. Data for the rad18 strain (AID 177); conditions: S. cerevisiae rad18 mutant growth inhibition, stronger effect = higher value
# Summary of the method: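 Steps: expose repair-mutant yeast to compound; measure growth; express as inhibition relative to vehicle control.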
# [16] = at 5.0 µM (retest, dose inferred, filed as 0.5)
# [17] = at 50.0 µM (retest, dose inferred, filed as 5.0)
smiles,measurement,setting,value
S=c1sc2c(s1)SCCS2,growth inhibition,[1]; at 1.2 µM,1% (inactive)
same,growth inhibition,[1]; at 3.7 µM,1% (inactive)
same,growth inhibition,[1]; at 11.0 µM,4% (inactive)
same,growth inhibition,[1]; at 33.0 µM,5% (inactive)
same,growth inhibition,[1]; at 100.0 µM,7% (inactive)
same,growth inhibition,[2]; at 1.2 µM,-1% (inactive)
same,growth inhibition,[2]; at 3.7 µM,1% (inactive)
same,growth inhibition,[2]; at 11.0 µM,1% (inactive)
same,growth inhibition,[2]; at 33.0 µM,0% (inactive)
same,growth inhibition,[2]; at 100.0 µM,2% (inactive)
same,growth inhibition,[3]; at 1.2 µM,2% (inactive)
same,growth inhibition,[3]; at 3.7 µM,3% (inactive)
same,growth inhibition,[3]; at 11.0 µM,6% (inactive)
same,growth inhibition,[3]; at 33.0 µM,14% (inactive)
same,growth inhibition,[3]; at 100.0 µM,9% (inactive)
same,growth inhibition,[4]; at 1.2 µM,0% (inactive)
same,growth inhibition,[4]; at 3.7 µM,3% (inactive)
same,growth inhibition,[4]; [16],14% (inactive)
same,growth inhibition,[4]; at 11.0 µM,-16% (inactive)
same,growth inhibition,[4]; at 33.0 µM,5% (inactive)
same,growth inhibition,[4]; [17],49% (inactive)
same,growth inhibition,[4]; at 50.0 µM,13.7% (inactive) and 58.8% (inactive)
same,growth inhibition,[4]; at 100.0 µM,6% (inactive)
same,growth inhibition,[5]; at 1.2 µM,2% (inactive)
same,growth inhibition,[5]; at 3.7 µM,2% (inactive)
same,growth inhibition,[5]; [16],-11% (inactive)
same,growth inhibition,[5]; at 11.0 µM,-1% (inactive)
same,growth inhibition,[5]; at 33.0 µM,-2% (inactive)
same,growth inhibition,[5]; [17],23% (inactive)
same,growth inhibition,[5]; at 50.0 µM,5.65% (inactive) and 50% (inactive)
same,growth inhibition,[5]; at 100.0 µM,0% (inactive)
same,growth inhibition,[6]; at 1.2 µM,1% (inactive)
same,growth inhibition,[6]; at 3.7 µM,-4% (inactive)
same,growth inhibition,[6]; at 11.0 µM,-2% (inactive)
same,growth inhibition,[6]; at 33.0 µM,-1% (inactive)
same,growth inhibition,[6]; at 100.0 µM,5% (inactive)
same,growth inhibition,[7]; [16],-8% (inactive)
same,growth inhibition,[7]; [17],54% (inactive)
same,growth inhibition,[7]; at 50.0 µM,-2% (inactive) and 75.5% (active)
same,growth inhibition,[8]; at 1.2 µM,0% (inactive)
same,growth inhibition,[8]; at 3.7 µM,0% (inactive)
same,growth inhibition,[8]; at 11.0 µM,-2% (inactive)
same,growth inhibition,[8]; at 33.0 µM,-4% (inactive)
same,growth inhibition,[8]; at 100.0 µM,0% (inactive)
same,growth inhibition,[9]; [16],-14% (inactive)
same,growth inhibition,[9]; [17],32% (inactive)
same,growth inhibition,[9]; at 50.0 µM,7.95% (inactive) and 60.4% (inactive)
same,growth inhibition,[10]; at 1.2 µM,1% (inactive)
same,growth inhibition,[10]; at 3.7 µM,2% (inactive)
same,growth inhibition,[10]; [16],-20% (inactive)
same,growth inhibition,[10]; at 11.0 µM,6% (inactive)
same,growth inhibition,[10]; at 33.0 µM,5% (inactive)
same,growth inhibition,[10]; [17],49% (inactive)
same,growth inhibition,[10]; at 50.0 µM,20.4% (inactive) and 64.8% (inactive)
same,growth inhibition,[10]; at 100.0 µM,4% (inactive)
same,growth inhibition,[11]; at 1.2 µM,1% (inactive)
same,growth inhibition,[11]; at 3.7 µM,2% (inactive)
same,growth inhibition,[11]; at 11.0 µM,2% (inactive)
same,growth inhibition,[11]; at 33.0 µM,3% (inactive)
same,growth inhibition,[11]; at 100.0 µM,4% (inactive)
same,growth inhibition,[12]; at 1.2 µM,1% (inactive)
same,growth inhibition,[12]; at 3.7 µM,-2% (inactive)
same,growth inhibition,[12]; at 11.0 µM,5% (inactive)
same,growth inhibition,[12]; at 33.0 µM,1% (inactive)
same,growth inhibition,[12]; at 100.0 µM,3% (inactive)
same,growth inhibition,[13]; at 1.2 µM,-1% (inactive)
same,growth inhibition,[13]; at 3.7 µM,-1% (inactive)
same,growth inhibition,[13]; at 11.0 µM,0% (inactive)
same,growth inhibition,[13]; at 33.0 µM,0% (inactive)
same,growth inhibition,[13]; at 100.0 µM,3% (inactive)
same,growth inhibition,[14]; [16],46% (inactive)
same,growth inhibition,[14]; [17],59% (inactive)
same,growth inhibition,[14]; at 50.0 µM,20.8% (inactive) and 57.5% (inactive)
same,growth inhibition,[15]; at 1.2 µM,-4% (inactive)
same,growth inhibition,[15]; at 3.7 µM,-3% (inactive)
same,growth inhibition,[15]; at 11.0 µM,-2% (inactive)
same,growth inhibition,[15]; at 33.0 µM,-15% (inactive)
same,growth inhibition,[15]; at 100.0 µM,6% (inactive)

# Source: PubChem BioAssay (NCI)
